High-throughput results: PubChem BioAssay, National Center for Advancing Translational Sciences (NCATS)
Most compounds without a hit are left out; they make up all but 21% or so of the library.
ClpP mod: qHTS Assay for Activators of ClpP; ATP-dependent Clp protease proteolytic subunit (Bacillus subtilis (strain 168)), P80244; 1.9% of 340,000 active; Potency, µM (doses to about 57.5 µM), without a hit: at the highest dose activity change, negative = active; purified B. subtilis ClpP, FRET peptide cleavage, 20 min; active = well fitted falling curve with a large enough effect; inconclusive = small, poorly fitted or top-dose-only effect; inactive = no such curve, though single readings can be large or run the other way; note: potency is the fitted concentration of half-maximal effect; the source files actives as falling curves though it sought activators and does not explain the sign; nearly all actives have a fitted effect of over 65% in size
Target sequence (P80244 whole entry, looked up): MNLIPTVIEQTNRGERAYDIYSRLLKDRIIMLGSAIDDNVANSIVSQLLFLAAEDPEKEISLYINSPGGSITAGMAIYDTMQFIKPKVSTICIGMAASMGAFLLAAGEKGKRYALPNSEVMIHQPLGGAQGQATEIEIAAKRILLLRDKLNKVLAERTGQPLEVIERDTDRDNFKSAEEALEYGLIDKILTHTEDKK
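Buffer: 100 mM Tris/HCl pH8, 100 mM KCl, 0.05% low protease BSA, 2.5% glycerol, 0.01% Tween-20. ClpP 10 microg/mL final; 20 min RT; delta FRET normalized to ADEP and DMSO controls.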
IL-1B inflam inh: inhibitors of inflammasome signaling (IL-1 beta secretion). THP-1 LPS/ATP IL-1B secretion, AlphaLISA, 16 h; stronger effect = lower value. activity change, % at 57.5 µM. 4.7% of 360,000 active. AID 743279; in the data active = activity change below about -50%; inconclusive = mostly about -30% to -49%; note: % is set by controls: 0 for no effect and ±100 for the full control effect
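Secreted IL-1B measured by AlphaLISA bead assay after 16 h compound exposure of THP-1 cells; compounds (final up to 57.5 uM) added 1 h before LPS (250 ng/mL) and ATP (1.25 mM) stimulation; lower signal means less secretion.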
DT40 TDP1 no CPT: qHTS for Inhibitors of human tyrosyl-DNA phosphodiesterase 1 (TDP1): qHTS in cells in absence of CPT. DT40 Tdp1-/- hTDP1 cells, no CPT, ATP luminescence, 48 h. Potency, µM (doses to about 46.2 µM), for the others: at the top dose activity change, negative = growth inhibition, actives largely listed as inhibitors. 15% of 420,000 active; note: potency is the fitted concentration of half-maximal effect; % is set by controls: 0 for no effect and ±100 for the full control effect; nearly all actives have a fitted effect of over 55% in size
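Growth kinetics read by CellTiter-Glo luminescence after ≥48 hr at 37 °C. Cells: DT40 Tdp1-/- stably carrying human TDP1, 400 per well, compound exposure in the absence of CPT (DMSO vehicle).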
TDP1 cell CPT: growth inhibition of DT40 Tdp1-/-;hTDP1 cells with camptothecin (screen for TDP1 inhibitors) | chicken DT40 Tdp1-/-;hTDP1 cells + 20 nM CPT, ATP luminescence, 48 h | Potency, µM (top dose mostly 46.2 µM), inactives show at the top dose activity change, negative = growth inhibition, actives largely listed as inhibitors | 12% of 420,000 active | AID 686979; note: potency is the fitted concentration of half-maximal effect; % is set by controls: 0 for no effect and ±100 for the full control effect; nearly all actives have a fitted effect of over 55% in size
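Cell growth measured by CellTiter-Glo luminescence after a minimum 48 h, 37 C compound exposure with 20 nM CPT in Tdp1-knockout DT40 cells stably expressing hTDP1, seeded 400/well; qHTS titration format.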
D3 antag: blocks the human D3 dopamine receptor; P35462; D3R cells, DiscoveRx beta-arrestin luminescence, antagonist mode; stronger effect = lower value; max response, negative = inhibition, %; 2.5% of 360,000 active; in the data active = max response below about -50%; inconclusive = no clear call, values can overlap the other calls; note: % is set by controls: 0 for no effect and ±100 for the full control effect
Target sequence (P35462 whole entry, looked up): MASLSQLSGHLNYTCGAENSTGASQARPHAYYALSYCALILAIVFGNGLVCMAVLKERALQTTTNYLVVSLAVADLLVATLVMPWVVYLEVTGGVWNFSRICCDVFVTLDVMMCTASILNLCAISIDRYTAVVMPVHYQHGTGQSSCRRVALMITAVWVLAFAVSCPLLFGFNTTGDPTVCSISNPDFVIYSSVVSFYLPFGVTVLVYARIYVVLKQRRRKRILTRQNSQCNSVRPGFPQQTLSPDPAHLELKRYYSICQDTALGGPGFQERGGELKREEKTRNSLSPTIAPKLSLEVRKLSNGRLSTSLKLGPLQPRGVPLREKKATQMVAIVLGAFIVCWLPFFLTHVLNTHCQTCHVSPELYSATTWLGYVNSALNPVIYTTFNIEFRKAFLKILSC
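Cells expressing the human receptor were seeded at 1500 cells/well, incubated overnight at 37 degrees C in 5% CO2, then exposed to library compounds with dopamine controls for 90 minutes at 37 degrees C before luminescent detection.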
DRD3 agonist: activates the human D3 dopamine receptor; D3R DiscoveRx beta-arrestin cells, luminescence, 90 min; max activation, %; P35462; 0.58% of 410,000 active; in the data active = max activation above about 30%; note: 0% is about no effect
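Cells at 1500/well, incubated overnight, then treated with pinned compounds (dopamine as control) for 90 min at 37 degrees C. DiscoveRx reagent added for 30 - 60 minutes at room temperature; luminescence read.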
* marks the source's active call; other numbers are inactive results; u = inconclusive; x = not tested or not shown; [ ] = remark or other dose. Unless noted, calls come from the whole dose curve; as a rule, active = well fitted inhibition curve with a large enough effect; inconclusive = small, poorly fitted or top-dose-only effect; inactive = flat fitted curve, though single readings scatter.

SMILES	ClpP mod	IL-1B inflam inh	DT40 TDP1 no CPT	TDP1 cell CPT	D3 antag	DRD3 agonist
Cc1ccc(CC(CC(=O)O)C(=O)NCc2ccccc2)cc1 (configuration not stated)	16µM*	19	6%	10%	u	7
COc1ccc(-c2cc3ccc(OCc4nn[nH]n4)cc3oc2=O)cc1OC	u	0	17%	-12%	-12	0
CC1OC2(C)OC(=N)C1(C#N)C(C#N)(C#N)C2c1ccccc1 (configuration not stated)	25µM*	0	u	-23%	-10	-5
CCCCN1CC(O)=C(c2nc(-c3ccc(Cl)cc3)cs2)C1=N	0%	19	-17%	-13%	36	1
COc1ccc(N2CCN(C(=O)c3cn(Cc4ccccc4)nc3-c3cccnc3)CC2)cc1	0%	10	-16%	-24%	-17	5
COC(=O)[C@@]12C[C@@H](CC(=O)NCc3ccc(C)o3)C(=O)N(CCc3ccc(OC)c(OC)c3)C1=CCC(C)(C)C2	-3%	u	8.2µM*	9.2µM*	7	3
Cc1c(C(=O)NCc2ccc(Cl)c(Cl)c2)sc(=O)n1Cc1ccccc1F	-1%	-15	u	u	14	0
CCC(=O)N(CC(=O)Nc1sc(C)c(C)c1C(N)=O)Cc1ccc(F)cc1	x	8	15µM*	21µM*	-3	-13
CC(C)C[C@H](NC(=O)c1nc[nH]c1C(=O)NCc1ccc(CNC(=O)OC(C)(C)C)cc1)C(=O)OC(C)(C)C	3%	-24	16µM*	26µM*	16	12
COc1ccccc1-c1coc2c(CN(C)C)c(O)ccc2c1=O	5%	16	-2%	-6%	-20	-3
O=C(CCCN1CCOCC1)c1ccc2c(c1)OCCO2	-2%	4	-11%	-29%	-8	-19
COc1ccccc1OCCn1c(COc2cc(C)ccc2C)nc2ccccc21	3%	x	u	u	x	-7
Cc1ccc(-n2nc3c(=O)n(CC(=O)NC(C)CCc4ccccc4)nc(C)c3c2C)cc1 (configuration not stated)	-1%	19	23µM*	u	5	7
O=C(O)[C@H]1[C@H]2C[C@H]3c4[nH]c5ccccc5c4CCN3C[C@@H]2CC[C@@H]1O	x	x	13µM*	11µM*	x	x
COc1ccc(C(=O)NC2CCN(CC(=O)NCc3ccccc3)CC2)cc1	x	-1	-13%	-7%	-16	-7
Cc1cccc(CSc2nc3nc(C)cc(C)n3n2)c1	-4%	0	-21%	u	-5	-4
O=C(c1ccc(O)cc1)c1ccc(C(=O)c2ccc(O)cc2)cc1	-3%	0	u	-28%	14	8
COc1ccccc1C/C(N)=N/OC(=O)COc1ccc(C)cc1	-1%	-12	u	-15%	0	4
COc1ccc(O)c(-c2cc(-c3cccc(Br)c3)n[nH]2)c1	-1%	-6	16µM*	u	0	-5
CN1CCN(c2ncnc3ccc(-c4ccoc4)cc23)CC1	x	x	23µM*	12µM*	x	x
CC(NC(=O)c1ccco1)c1nc(-c2ccc(Cl)cc2)no1 (configuration not stated)	x	-7	21µM*	u	8	2
COc1ccc2cc3c(N)nn(C(=O)c4ccc(Cl)c([N+](=O)[O-])c4)c3nc2c1	2%	3	u	u	7	-14
CCC(=O)N1CCN(c2ccc(NC(=O)c3ccc4c(c3)OCCO4)cc2)CC1	-14%	19	10%	-16%	-4	5
O=C(COc1ccccc1C(=O)Nc1ccccc1)Nc1ccccc1F	1%	x	16µM*	u	x	x
C=CCNC(=O)/C(C#N)=C/c1ccc(C)o1	-2%	u	-7%	2%	14	4
SMILES	ClpP mod	IL-1B inflam inh	DT40 TDP1 no CPT	TDP1 cell CPT	D3 antag	DRD3 agonist
Cc1ccccc1CNC(=O)c1oc2c(c1C)-c1nn(Cc3ccc(Cl)cc3)cc1CC2	u	x	16µM*	u	x	0
COc1ccccc1NC(=O)C(=O)NNS(=O)(=O)c1ccc2ccccc2c1	-3%	0	26µM*	23µM*	-21	3
COC(=O)c1cc2oc(C)cc2n1CC(=O)Nc1ccc(OC)c(OC)c1	-12%	x	0%	-2%	x	-3
O=C(c1cccc(S(=O)(=O)N2CCN(c3ccc(F)cc3)CC2)c1)N1CCCC(C(F)(F)F)C1 (configuration not stated)	0%	-17	4.1µM*	3.3µM*	-2	-25
O=C(OCC(=O)N1CCCC1=O)c1ccc(Cl)cc1[N+](=O)[O-]	x	8	-1%	16%	13	16
COC(=O)c1ccc(NC2(C#N)C(=O)Nc3ccccc32)cc1 (configuration not stated)	-1%	7	23µM*	u	u	-6
O=C(c1cc2sccc2n1Cc1ccc(F)cc1)N1CCN(c2nc3ccccc3s2)CC1	-4%	0	21µM*	13µM*	7	4
Cc1cc(=O)[nH]c(N/N=C/c2ccc(-c3ccc(F)cc3)o2)n1	x	14	13µM*	9.2µM*	5	19
CCCn1ncc(CN2CCC(C(=O)Nc3cccc(-c4cccc(F)c4)c3)CC2)c1C	1%	-76*	u	15µM*	-7	-21
O=C1NC(=S)NC1=Cc1ccc2c(c1)CCC2	2%	-9	u	16µM*	u	-8
COc1ccc(C(C)(O)c2nc(-c3ccncc3)cs2)cc1 (configuration not stated)	2%	61	5.8µM*	5.8µM*	-20	-6
CN(CC(=O)Nc1ccc(Cl)c(C(F)(F)F)c1)C(=O)c1cccs1	x	u	16µM*	u	7	-3
COc1ccccc1Nc1c2c(nc3ccccc13)CCC2	x	5	16µM*	18µM*	0	-3
COc1ccccc1OCCNC(=O)c1ccc(C)c(S(=O)(=O)N2CCOCC2)c1	-2%	-1	u	u	9	0
Cc1cc(OC(F)F)ccc1NC(=O)Nc1ccc([N+](=O)[O-])cc1	u	u	18µM*	15µM*	5	5
Cc1cccc(NS(=O)(=O)c2cccc(C(=O)N3CCCC(C(F)(F)F)C3)c2)c1 (configuration not stated)	u	0	u	u	-10	-6
COc1ccc(NC(=O)c2cc(S(=O)(=O)N3CCOCC3)cn2C)cc1Cl	1%	4	-26%	u	0	6
Cc1ccc(CN(C(=O)COc2ccc(C(C)(C)C)cc2)C2CCS(=O)(=O)C2)o1 (configuration not stated)	-1%	x	21µM*	u	x	-8
COc1ccc(NC(=O)CSc2nc(-c3ccccc3)[nH]c2-c2ccccc2)cc1OC	-17%	x	8.2µM*	15µM*	x	-2
COC(=O)c1sc(-c2ccccc2)cc1NC(=O)Nc1ccccc1Cl	7%	x	u	-28%	x	0
